Results taken from PubChem BioAssay (NCI).
Compounds without any hit were thinned out: in the full panel of roughly 79,000, 15% have a hit. Unmarked numbers belong to inactive results. Calls of active or inactive are those of the source. Rule as the data show it: active = growth inhibition above about 70%; inactive = the rest.

Key:
[1] = NCI Yeast Anticancer Drug Screen. Data for the rad50 strain (AID 155);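 also: 0% = growth of vehicle-only cultures of the same strain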; conditions: S. cerevisiae rad50 strain growth inhibition, active compounds read high
Method in brief: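 DNA repair mutant yeast, compound exposure, growth read-out; inhibition is taken relative to vehicle.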

[2] = NCI Yeast Anticancer Drug Screen. Data for the mec2-1 strain (AID 157); conditions: S. cerevisiae mec2-1 strain, active compounds read high
Method in brief: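 Mutant yeast (mec2-1) grown with compound; growth inhibition relative to vehicle control reported.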

[3] = NCI Yeast Anticancer Drug Screen. Data for the sgs1 mgt1 strain (AID 161);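 also: 0% = growth of cultures given vehicle only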; conditions: S. cerevisiae sgs1 mgt1 strain, active compounds read high
Method in brief: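 Percent growth inhibition was derived by comparing compound-exposed mutant yeast with vehicle-exposed cultures. The strain carries alterations in DNA damage repair.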

[4] = NCI Yeast Anticancer Drug Screen. Data for the cln2 rad14 strain (AID 165);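 also: 0% = growth equal to vehicle treated cultures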; conditions: S. cerevisiae cln2 rad14 strain, active compounds read high
Method in brief: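 Readout is yeast growth inhibition versus vehicle-treated controls, using a strain with cln2 and rad14 alterations exposed to compound.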

[5] = NCI Yeast Anticancer Drug Screen. Data for the bub3 strain (AID 167); conditions: S. cerevisiae bub3 mutant strain, active compounds read high
Method in brief: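 In this screen, a yeast mutant lacking normal mitotic checkpoint function is challenged with compound. Relative growth versus vehicle gives the inhibition value.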

[6] = NCI Yeast Anticancer Drug Screen. Data for the mlh1 rad18 strain (AID 175); conditions: S. cerevisiae mlh1 rad18 strain growth inhibition, active compounds read high
Method in brief: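 Genetically defined yeast (DNA repair-deficient) exposed to compounds; growth inhibition determined relative to vehicle.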

[7] = at 5.0 µM (retest, dose inferred, filed as 0.5)
[8] = at 50.0 µM (retest, dose inferred, filed as 5.0)

SMILES	growth inhibition [1, 7]	growth inhibition [1, 8]	growth inhibition ([1]; at 50.0 µM)	growth inhibition [2, 7]	growth inhibition [2, 8]	growth inhibition ([2]; at 50.0 µM)	growth inhibition [3, 7]	growth inhibition [3, 8]	growth inhibition ([3]; at 50.0 µM)	growth inhibition [4, 7]	growth inhibition [4, 8]	growth inhibition ([4]; at 50.0 µM)	growth inhibition [5, 7]	growth inhibition [5, 8]	growth inhibition ([5]; at 50.0 µM)	growth inhibition [6, 7]	growth inhibition [6, 8]	growth inhibition ([6]; at 50.0 µM)
CCOc1ccc(Nc2nc3c(s2)C(=O)c2ccccc2C3=O)cc1	78% (active)	99% (active)	90.7% (active)	99% (active)	99% (active)	92.1% (active)	90% (active)	99% (active)	92.7% (active)	58%	98% (active)	90.8% (active)	98% (active)	99% (active)	92.5% (active)	89% (active)	98% (active)	91.8% (active)
Cc1cc(O)c2c(c1)C(=O)C(c1c(C)cc3c(c1O)C(=O)C1OC1C3=O)=CC2=O (stereo not given)	98% (active)	96% (active)	76.8% (active)	99% (active)	96% (active)	76.2% (active)	99% (active)	95% (active)	89.7% (active)	98% (active)	95% (active)	79.3% (active)	99% (active)	95% (active)	79.2% (active)	98% (active)	97% (active)	87.8% (active)
CC12CCC(O)CC1=CCC1C2CCC2(C)C3=NN=CC3CC12 (stereo not given)	38%	99% (active)	96.6% (active)	16%	100% (active)	99.4% (active)	35%	100% (active)	98.5% (active)	7%	100% (active)	99.2% (active)	31%	100% (active)	99.3% (active)	50%	100% (active)	99.5% (active)
CN(C)CC(C)(CN(C)C)C(=O)/C=C/c1c(Cl)cccc1Cl	5%	84% (active)	85% (active)	-2%	73% (active)	93.7% (active)	1%	93% (active)	77.4% (active)	3%	56%	18.9%	4%	87% (active)	81% (active)	7%	93% (active)	91.5% (active)
CC(C)=C1C=C2CC[C@@H]3[C@](C)(CCC[C@@]3(C)C(=O)O)[C@H]2CC1	-1%	93% (active)	88.3% (active)	3%	95% (active)	90.2% (active)	2%	95% (active)	91% (active)	-4%	91% (active)	90.3% (active)	-1%	94% (active)	85.8% (active)	0%	94% (active)	88.5% (active)
CCSc1nc2ccccc2o1	7%	0%	54.4%	0%	-1%	39.6%	6%	2%	9.4%	6%	-2%	30.6%	3%	-2%	42.6%	3%	-3%	-15.7%
CCCCCCCCc1cc(Cl)c(O)c(Cl)c1	3%	75% (active)	99.5% (active)	-8%	90% (active)	99.6% (active)	-14%	98% (active)	99.2% (active)	-13%	97% (active)	99.6% (active)	-11%	66%	98.7% (active)	-10%	98% (active)	99.3% (active)
O=[N+]([O-])c1ccc2c(c1)Cc1ccccc1-2	15%	-11%	63.5%	-10%	-25%	9.35%	8%	5%	25.2%	-2%	-20%	-13.5%	0%	-59%	-17.2%	20%	2%	67.2%
COc1cc(/C=C/c2ccnc3ccccc23)cc(OC)c1OC	30%	59%	43.4%	34%	68%	79.3% (active)	14%	93% (active)	88.2% (active)	25%	45%	65.3%	43%	92% (active)	72.6% (active)	45%	81% (active)	22.2%
CC1=CC[C@@H]2[C@@H](CC[C@@]2(C)O)C(C)(C)[C@H]1CC[C@@H]1[C@@]2(C)CC[C@@H](O)C(C)(C)O[C@@H]2CC[C@]1(C)O	12%	39%	62.9%	-8%	19%	38%	4%	70% (active)	77.5% (active)	18%	19%	46%	17%	33%	45.8%	-2%	20%	12.6%
